The assay in a line: GAPDH versus PEG-3 reporter suppression – cell-based, luminescence, counter-screen for PEG-3 promoter inhibitor project, SAR follow-up (AID 651551). As to conditions: HeLa PEG-Prom / GAPDH luciferase reporter, 6 or 24 h, run 2, 24 h; at 99 µM (top of the series). On the technique in general: The purpose of a counterscreen is to sort out artefacts and off-target activity.
Turning to `Cc1nc(NC(=O)c2ccccc2)sc1-c1csc(Nc2cccc(Cl)c2C)n1`, the inhibition % (higher = more inhibition) stood at 46.8%.
Next, `CCn1cc(C(=O)NCc2ccco2)c(=O)c2cc(S(=O)(=O)N3CCCC3)ccc21`: 48.4%; `O=C(Nc1nc(-c2ccccc2)cs1)c1nn(-c2ccccc2)c(=O)c2ccccc12`: 43.1%; `COc1ccccc1Nc1nc(-c2sc(NC(=O)c3ccco3)nc2C)cs1`: 76.4%.
The molecule `CCCn1nc(C(=O)Nc2nc(-c3ccncc3)cs2)c2ccccc2c1=O` registered an inhibition % (higher = more inhibition) of 72%.
In turn, `Cc1cc(NC(=O)c2ccccc2)n(-c2nc3ccccc3n2C)n1` yielded an inhibition % (higher = more inhibition) of 4.57%.
The molecule `O=C(Nc1nccs1)c1nn(-c2ccccc2)c(=O)c2ccccc12` returned an inhibition % (higher = more inhibition) of 56.2%.
Next, `Cc1cc(NC(=O)c2ccccc2C(F)(F)F)n(-c2nc3ccccc3[nH]2)n1`: 95.1%.
Next, `Cc1nc(NC(=O)c2ccccc2)sc1-c1csc(Nc2ccccc2)n1`: 87.7%.
Under `Cc1ccc(Cl)cc1Nc1nc(-c2sc(NC(=O)c3ccco3)nc2C)cs1` stands 85.8%; under `Cc1cc(NC(=O)c2cccc(C)c2C)n(-c2nc3ccccc3[nH]2)n1`, 54.6%.
Regarding `COc1ccc(Cl)cc1Nc1nc(-c2sc(NC(=O)c3ccccc3)nc2C)cs1`, the inhibition % (higher = more inhibition) is 75.6%.
`COc1ccc(-n2nc(C(=O)NCC(=O)Nc3ccc(OC)c(OC)c3)c3ccccc3c2=O)cc1` displayed an inhibition % (higher = more inhibition) of 86.5%.
Under `COc1ccc(-n2nc(C(=O)NCC(=O)Nc3cc(OC)c(OC)c(OC)c3)c3ccccc3c2=O)cc1OC` stands 71.7%; under `Cc1cc(NC(=O)c2ccccc2C)n(-c2nc3ccccc3[nH]2)n1`, 76.4%; under `Cc1nc(NC(=O)c2ccccc2)sc1-c1csc(Nc2ccccc2Cl)n1`, 60.8%.

The values above are taken from PubChem BioAssay AID651551 (Sanford-Burnham Center for Chemical Genomics, 2012).
